Screens from PubChem.
SARS PLpro yeast: inhibitors of SARS-CoV papain-like protease in yeast. S. cerevisiae expressing SARS-CoV PLpro, growth rescue. 0.19% of 330,000 active. Potency, µM (top dose mostly 32.9 µM), for inactives: at the highest dose activity, positive = growth rescue, most hits filed as activators. AID 485353; calls by dose curve; also: 0% is about no effect; nearly all actives have a fitted effect of over 55% in size
Pf growth 48h: inhibits P. falciparum growth in the first generation, 48 h. Potency, µM (doses to about 28.7 µM), for inactives: at the top dose activity change, negative = inhibition, hits mostly inhibitors. P. falciparum luciferase growth in erythrocytes, 48 h. 5.9% of 310,000 active; also: % is scaled to controls: 0 for no effect and ±100 for the full control effect
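Read-out is firefly luciferase luminescence from an integrated reporter in P. falciparum, so falling signal marks reduced parasite growth. Infected erythrocytes were at 2% hematocrit and 0.1% parasitemia (final) in Albumax-supplemented RPMI 1640.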
AmpC detergent: inhibitors of E. coli AmpC beta-lactamase with detergent | Potency, µM (doses to about 114 µM), without a hit: at the highest dose activity change, negative = inhibition, hits mostly inhibitors | AID 485294 | P00811 | 0.041% of 370,000 active | AmpC hydrolysis of nitrocefin, absorbance 480 nm, 0.01% Triton;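 also: 0% = no-compound wells and -100% = no-enzyme wells; nearly all actives have a fitted effect of over 25% in size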
Target sequence (P00811 whole entry, looked up): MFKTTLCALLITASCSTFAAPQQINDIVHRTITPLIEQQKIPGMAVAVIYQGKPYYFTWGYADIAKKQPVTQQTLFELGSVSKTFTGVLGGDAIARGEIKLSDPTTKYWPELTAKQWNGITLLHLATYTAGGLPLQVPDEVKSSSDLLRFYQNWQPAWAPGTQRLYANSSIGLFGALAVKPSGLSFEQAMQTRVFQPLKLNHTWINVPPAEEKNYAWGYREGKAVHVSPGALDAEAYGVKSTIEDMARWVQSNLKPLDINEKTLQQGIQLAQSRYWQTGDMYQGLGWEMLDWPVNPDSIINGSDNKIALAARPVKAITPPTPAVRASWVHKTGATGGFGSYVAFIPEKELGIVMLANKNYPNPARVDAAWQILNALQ
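20 mM phosphate pH 7.0 + 0.01% (detergent screen) or 0.0001% Triton X-100; 5.3 nM AmpC reagent; cpd preinc 15 min RT; nitrocefin (800 uM stock) to start; A480 q20 s × 4 min; Activity was normalised to no-enzyme and no-compound control wells.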
Pf growth 96h: P. falciparum growth inhibition at 96 hour, primary screen for plastid delayed-death inhibitors | P. falciparum luciferase reporter growth, 96 h | Potency, µM (series often up to 28.7 µM), for inactives: top-dose activity change, negative = inhibition, usual class: inhibitors | 6.9% of 320,000 active; also: % is scaled to controls: 0 for no effect and ±100 for the full control effect
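Parasite growth measured via integrated firefly luciferase reporter in P. falciparum. Infected erythrocytes at 2% hematocrit, 0.05% parasitemia final were treated 96 hours at 37 C under 5% CO2, and luminescence was read.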
AmpC no deterg: AmpC beta-lactamase inhibition without detergent | P00811 | AmpC nitrocefin hydrolysis, absorbance 480 nm, 0.0001% Triton | Potency, µM (series often up to 57.1 µM), inactives show at the highest dose activity change, negative = inhibition, usual class: inhibitors | 0.52% of 330,000 active | AID 485341;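 also: plate controls were no compound for no effect and no enzyme for full effect; nearly all actives have a fitted effect of over 20% in size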
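20 mM phosphate pH 7.0 + 0.01% (detergent screen) or 0.0001% Triton X-100; 5.3 nM AmpC reagent; cpd preinc 15 min RT; nitrocefin (800 uM stock) to start; A480 q20 s × 4 min; Activity was normalised to no-enzyme and no-compound control wells.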
Sm TGR block: blocks Schistosoma mansoni thioredoxin glutathione reductase | Q962Y6 | purified TGR, DTNB reduction, TNB absorbance 405 nm | Potency, µM (titrated, usually from 114 µM), for the others: top-dose activity change, negative = inhibition, most hits filed as inhibitors | 3% of 360,000 active; also: % is scaled to controls: 0 for no effect and ±100 for the full control effect; nearly all actives have a fitted effect of over 60% in size
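Kinetic colorimetric format: TGR-catalysed, NADPH-driven DTNB reduction monitored via TNB absorbance. Enzyme dispensed at 20 nM; compound exposure 15 min at room temperature before reaction start.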
Active calls of the source: *; ? = inconclusive; · = no result shown; [ ] = dose if it differs, or a comment. A selection: hits, their analogues and other compounds. The true share with any hit is near 12%. Unless noted, calls follow the shape of the dose curve; as a rule, active = well fitted curve in the direction sought with a large enough effect; inconclusive = small, poorly fitted or top-dose-only effect, or another doubt; inactive = no such curve, though single readings can be large; an effect the other way counts as inactive or inconclusive. Potency is read from the fitted curve at half-maximal effect.

SMILES	SARS PLpro yeast	Pf growth 48h	AmpC detergent	Pf growth 96h	AmpC no deterg	Sm TGR block
Cn1c(N)c(C(=O)COC(=O)c2cc(C(F)(F)F)nc3ccccc23)c(=O)n(C)c1=O	0.3%	?	-4.9%	?	-8.0%	-1.9%
C#CCOCCOCCOCCNc1nc(N2CCN(C(=O)CCCCCCCCCCNC(=O)[C@H]([C@@H](C)CC)n3cc(CCCCN=C(N)N)nn3)CC2)nc(N2CCN(C(=O)CCCCCCCCCCNC(=O)[C@H](CCCN=C(N)N)n3cc(C[C@@H](C)CC)nn3)CC2)n1	-12.9%	4.65µM*	0.1%	5.22µM*	242.2%	?
CN1C(=O)N(C)C(=O)C2(Cc3ccccc3N3CCCC32)C1=O (centres undefined)	0.9%	-0.4%	-6.3%	0.2%	-1.6%	?
Cc1nc2c(n1C1CCCCC1)C(=O)c1ccccc1C2=O	-3.5%	1.85µM*	-9.9%	1.31µM*	-4.5%	-0.2%
CN(CC(=O)Nc1cccc(F)c1)C(=O)C1CCN(S(=O)(=O)c2ccc3c(c2)OCCO3)CC1	-0.2%	9.28µM*	2.3%	4.15µM*	-6.6%	2.9%
Cc1cc(/C=C2\SC(=S)NC2=O)c(C)n1-c1ccc(O)cc1	-4.7%	9.28µM*	-3.5%	410.4%	11.2µM*	-26.7%
O=C(Nc1ccccc1N1CCOCC1)c1cc(-c2ccncc2)nc2ccccc12	-7.8%	?	1.1%	8.28µM*	118.1%	-15.6%
CCOC(=O)c1c(-c2ccc(C)o2)csc1NC(=O)CN1CCCCC1	-3.4%	?	-0.8%	?	-20.2%[11.4 µM]	8.91µM*
Cc1[nH]c2ccccc2c1C(=O)COC(=O)c1cccc(S(=O)(=O)N2CCCCC2)c1	21.5%	?	-13.5%	?	-22.6%	-1.8%
O=C(c1ccc(S(=O)(=O)Nc2ccc(F)cc2)cc1)N1CCN(C(=O)c2ccco2)CC1	14.7%	7.1%	-0.9%	·	51.9%	-22.3%
CCOc1ccc(NC(=O)N(Cc2cn(CC)c3ccccc23)C2CCCCCC2)cc1	·	·	-0.4%	·	·	0.8%
COc1cc(NC(=O)Cc2cccs2)c(C(=O)O)cc1OC	-0.8%	-0.1%	-1.5%	19.5%	-17.2%	·
OC(COCc1ccc(Cl)cc1)CN1CCCCC1 (centres undefined)	4.8%	17.4%	-4.7%	?	-3.2%	-0.7%
O=C(Cn1cnc2c(oc3nc4c(cc32)CCCC4)c1=O)Nc1ccccc1	-5.8%	-20.3%	-3.0%	?	-29.4%	-3.2%
COc1ccc(CNC(=O)C(c2cccs2)N(Cc2ccco2)C(=O)Cc2cccs2)cc1 (centres undefined)	-2.5%	13.1µM*	-5.9%	12.6%	-19.8%	28.2µM*
C#CCOCCOCCOCCNc1nc(N2CCN(C(=O)CCCCCCCCCCNC(=O)[C@H]([C@@H](C)CC)n3cc(CCCCN=C(N)N)nn3)CC2)nc(N2CCN(C(=O)CCCCCCCCCCNC(=O)[C@@H]([C@H](C)O)n3cc(C)nn3)CC2)n1	3.0%	1.85µM*	3.6%	?	261.5%	?
Cc1cc(N/N=C/c2ccccc2[N+](=O)[O-])nc(-n2nc(C)cc2C)n1	-3.1%	0.928µM*	-5.5%	0.657µM*	82.1%	9.2%
Cc1cccc(C(=O)Nc2ccc3nc(SCC(=O)N4CCCC4)sc3c2)c1	·	·	-4.5%	·	·	-2.0%
COc1ccc(-n2ccn3c(CCC(=O)N4CCN(c5cccc(C)c5C)CC4)nnc3c2=O)cc1	-0.2%	?	3.8%	?	16.8%	-1.2%
O=S(=O)(O)CC(S)CS (centres undefined)	·	1.6%	·	-16.5%	·	·
Cc1cccc(CSc2cn(CC(=O)N3CCCCC3)c3ccccc23)c1	·	·	-7.0%	·	·	1.6%
COc1ccc(C(=O)SC2=NCCS2)cc1OC	0.1%	8.6%	-11.5%	4.2%	-19.8%	-5.6%
Cc1cccc(Cl)c1OCCCn1ccnc1	-0.6%	?	1.0%	-14.8%	-5.2%	1.0%
CCN(CC)S(=O)(=O)c1ccc(N2CCOCC2)c(NC(=O)C2CCCO2)c1 (centres undefined)	0.9%	?	-4.9%	8.28µM*	34.3%	-2.4%
COC(=O)c1ccc(OC)c(CSc2nnc(-c3ccc(C(C)(C)C)cc3)o2)c1	-19.0%	·	-6.0%	0.657µM*	-7.8%	10.0%
SMILES	SARS PLpro yeast	Pf growth 48h	AmpC detergent	Pf growth 96h	AmpC no deterg	Sm TGR block
CC(C)C(NC(=O)C(CC(=O)O)NC(=O)C(CCCCN)NC(=O)C(N)CCCN=C(N)N)C(=O)NC(Cc1ccc(O)cc1)C(=O)O (centres undefined)	·	-1.1%	·	1.51µM*	·	·
C=CCC(CC=C)(CNC(=O)C(=O)Nc1cccc(C(F)(F)F)c1)c1ccccc1	·	·	-4.4%	·	·	-6.9%
CC(C)Nc1nc(NC(C)C)nc(N(C)N)n1	-10.6%	·	-0.3%	3.7µM*	-35.2%	7.4%
CCCOc1cc(CN2CCCCC2)cc(C(C)=O)c1	·	8.1%	-7.7%	9.28µM*	·	?
COc1ccc(N=Nc2ccc(O)c3ncccc23)cc1	2.4%	0.586µM*	-4.9%	0.522µM*	-8.7%	-13.9%
C[C@@H](NC(=O)c1nc[nH]c1C(=O)NCc1ccc(CNC(=O)OC(C)(C)C)cc1)c1ccccc1	0.4%	11.7µM*	-0.8%	?	0.8%	-5.6%
CC(=O)N1c2ccccc2NC2=C(C(=O)CCC2)C1c1ccco1 (centres undefined)	0.2%	?	-2.0%	117.5%	12.5%	35.5µM*
CCNc1ccc(Br)cc(C(=O)/C=C/c2c(Cl)cccc2Cl)c1=O	-34.9%	?	0.5%	?	-59.4%	0.891µM*
CC(=O)Nc1cccc(Oc2nc(C(F)(F)F)nc3ccccc23)c1	-2.8%	-1.5%	?	1.9%	31.1%	2.9%
NS(=O)(=O)c1ccc2nc(NC(=O)c3ccc(Br)o3)sc2c1	6.7%	112.3%	3.6%	10.4µM*	-12.2%	-0.2%
C=CCCc1ccc(C#N)c(SCc2c(C(=O)OCC)c3cc(OC(C)=O)c(Br)cc3n2C)n1	-11.5%	5.22µM*	-6.4%	0.0%	-33.3%	-13.3%
CC(NC(=O)c1sc2ncccc2c1-n1cccc1)c1ccccc1 (centres undefined)	·	·	0.6%	·	·	-1.3%
Cc1ccc(-n2ncc3c(NCCCN4CCOCC4)ncnc32)cc1C	·	·	7.9%	·	·	43.3%
C=CCOC(=O)C1=C(C)NC(SCC(=O)N(CC)CC)=C(C#N)C1c1ccco1 (centres undefined)	2.9%	13.1µM*	-0.8%	·	63.5%	-21.5%
O=[N+]([O-])c1ccccc1-c1cc(-c2ccccc2O)n[nH]1	-27.6%	208.7%	?	100.4%	-10.2%	-8.8%
COc1ccccc1C(=O)NC(CCSC)C(=O)N1CCC(Cc2ccccc2)CC1 (centres undefined)	1.0%	14.7µM*	?	?	42.0%	2.2%
COc1ccc(-c2cc(C(=O)Nc3c(C)nn(Cc4ccc(F)cc4)c3C)no2)cc1OC	·	·	23.9%	·	·	1.7%
CSCCC(NC(=O)c1ccccc1)C(=O)N1CC=C(c2ccccc2)CC1 (centres undefined)	-0.4%	9.28µM*	-0.6%	?	-0.2%	-5.2%
